Records with an inconclusive call do not appear. The source made the active and inactive calls. No rule for the calls is given here.
Test: qHTS Assay for Inhibitors of Influenza NS1 Protein Function: Viral Replication TCID50
Settings: Influenza virus replication in cells, at 10 µM, stronger effect = lower value
Source text: Influenza is a world-wide public health problem and emerging forms of the virus have the potential to cause a pandemic of equal or greater magnitude to the outbreaks recorded in 1918, 1957 or 1968. Vaccine development is proceeding and there also exist two classes of anti-influenza compounds. However these therapeutic modalities are neither fully effective nor widely enough available to fulfill global needs. In addition their potential usefulness against newly emergent strains is not known. Efforts are needed to develop novel agents against influenza virus, including broad-spectrum agents. Identification of small molecules that inhibit NS1 function either directly or by interfering with specific cellular pathways may be a key to increasing our defense against the virus.
We have miniaturized and optimized a cell based assay in which NS1 from influenza A is expressed in the budding yeast S. cerevisiae. NS1 is a multi-functional protein that counters the host innate immune response and facilitates viral versus cellular gene expression. Expression of NS1 causes a pronounced slow growth phenotype in yeast due to its intrinsic molecular activities. Small molecules that suppress the slow growth phenotype can be identified by a straightforward growth recovery assay using optical density (OD) as the measurement. The same yeast strain not expressing NS1 was used as positive control in the yeast growth recovery assay.
Hits resulting from the primary screen and other follow-up screens, were tested in two concentrations in this viral replication assay.
NIH Chemical Genomics Center [NCGC]
NIH Molecular Libraries Probe Centers Network [MLPCN]
Assay Submitter (PI): Daniel Engel, University of Virgina
Cell monolayers were infected at an m.o.i. of 0.1 for 48 h in the presence or absence of the compound, which was added at the beginning of infection. Virus titres were determined by TCID50 analysis (Reed, L. J. & Muench, H. (1938). A simple method of estimating fifty per cent endpoints. Am J Epidemiol 27, 493-497)

SMILES | viral titer (log10 TCID50)
COc1ccc(-c2c(C#N)c(N)nc3c2c(C)nn3-c2ccccc2)cc1OC | 8.66 (active)
COc1cc(-c2c3c(C)nn(-c4ccccc4)c3nc3[nH]c(=O)[nH]c(=O)c23)cc(OC)c1O | 8.33 (active)
Cc1nn(-c2ccccc2)c2nc3[nH]c(=O)[nH]c(=O)c3c(-c3ccc4c(c3)OCO4)c12 | 8.33 (active)
COc1cc(-c2c(C#N)c(=O)[nH]c3c2c(C)nn3-c2ccccc2)cc(OC)c1OC | 7.66 (active)
COc1cc(-c2ccnc3c2c(C)nn3-c2cccc(F)c2)ccc1O | 9 (active)
COc1ccc(-c2c(C#N)c(=O)[nH]c3c2c(C)nn3-c2ccccc2)cc1OC | 8.66 (active)
COc1ccc(-c2c(C#N)c(N)nc3c2c(C)nn3-c2ccc(C)cc2)cc1OC | 9 (active)
COc1ccc(-c2c(C#N)c(=O)[nH]c3c2c(C)nn3-c2ccc(F)cc2)cc1OC | 9 (active)
COc1ccc(-c2ccnc3c2c(C)nn3-c2ccc(F)cc2)cc1OC | 8.66 (active)
COc1ccc(-c2ccnc3c2c(C)nn3-c2ccc(F)cc2)cc1 | 8.33 (active)
CCOc1cc(-c2c(C#N)c(=O)[nH]c3c2c(C)nn3-c2ccc(F)cc2)ccc1O | 8.66 (active)
COc1cccc(-n2nc(C)c3c(-c4ccc(O)c(OC)c4)ccnc32)c1 | 9 (active)
Cc1nn(-c2ccc(F)cc2)c2nc(N)c(C#N)c(-c3ccc(O)c(O)c3)c12 | 7.66 (active)
COc1cc(-c2c(C#N)c(N)nc3c2c(C)nn3-c2ccc(Cl)cc2)cc(OC)c1OC | 9 (active)
COc1cc(-c2c(C#N)c(N)nc3c2c(C)nn3-c2ccc(C)c(C)c2)cc(OC)c1OC | 9 (active)
COc1ccc(-c2c(C#N)c(N)nc3c2c(C)nn3-c2ccc(Cl)cc2)cc1OC | 9 (active)
COc1cccc(-c2ccnc3c2c(C)nn3-c2ccc(F)cc2)c1 | 8.5 (active)
COc1cc(-c2c(C#N)c(N)nc3c2c(C)nn3-c2ccc(C)cc2)ccc1O | 8.5 (active)
COc1cc(-c2ccnc3c2c(C)nn3-c2ccccc2)ccc1O | 9 (active)
COc1cc(-c2c(C#N)c(N)nc3c2c(C)nn3-c2ccc(F)cc2)ccc1O | 6 (active)

Same assay, conditions: Influenza virus replication in cells, viral titer, at 5 µM, stronger effect = lower value

SMILES | viral titer (log10 TCID50)
COc1ccc(-c2c(C#N)c(N)nc3c2c(C)nn3-c2ccccc2)cc1OC | 9
COc1cc(-c2c3c(C)nn(-c4ccccc4)c3nc3[nH]c(=O)[nH]c(=O)c23)cc(OC)c1O | 8.66
Cc1nn(-c2ccccc2)c2nc3[nH]c(=O)[nH]c(=O)c3c(-c3ccc4c(c3)OCO4)c12 | 8.66
COc1cc(-c2c(C#N)c(=O)[nH]c3c2c(C)nn3-c2ccccc2)cc(OC)c1OC | 8.5
COc1cc(-c2ccnc3c2c(C)nn3-c2cccc(F)c2)ccc1O | 9
COc1ccc(-c2c(C#N)c(=O)[nH]c3c2c(C)nn3-c2ccccc2)cc1OC | 9
COc1ccc(-c2c(C#N)c(N)nc3c2c(C)nn3-c2ccc(C)cc2)cc1OC | 9
COc1ccc(-c2c(C#N)c(=O)[nH]c3c2c(C)nn3-c2ccc(F)cc2)cc1OC | 9
COc1ccc(-c2ccnc3c2c(C)nn3-c2ccc(F)cc2)cc1OC | 9
COc1ccc(-c2ccnc3c2c(C)nn3-c2ccc(F)cc2)cc1 | 9
CCOc1cc(-c2c(C#N)c(=O)[nH]c3c2c(C)nn3-c2ccc(F)cc2)ccc1O | 9
COc1cccc(-n2nc(C)c3c(-c4ccc(O)c(OC)c4)ccnc32)c1 | 9
Cc1nn(-c2ccc(F)cc2)c2nc(N)c(C#N)c(-c3ccc(O)c(O)c3)c12 | 8.5
COc1cc(-c2c(C#N)c(N)nc3c2c(C)nn3-c2ccc(Cl)cc2)cc(OC)c1OC | 9
COc1cc(-c2c(C#N)c(N)nc3c2c(C)nn3-c2ccc(C)c(C)c2)cc(OC)c1OC | 9
COc1ccc(-c2c(C#N)c(N)nc3c2c(C)nn3-c2ccc(Cl)cc2)cc1OC | 9
COc1cccc(-c2ccnc3c2c(C)nn3-c2ccc(F)cc2)c1 | 9
COc1cc(-c2c(C#N)c(N)nc3c2c(C)nn3-c2ccc(C)cc2)ccc1O | 8.5
COc1cc(-c2ccnc3c2c(C)nn3-c2ccccc2)ccc1O | 9
COc1cc(-c2c(C#N)c(N)nc3c2c(C)nn3-c2ccc(F)cc2)ccc1O | 7.66
